Laboratory results taken from PMC7819943, “Rice protein-binding microarrays: a tool to detect cis-acting elements near promoter regions in rice”.
In all, about 39,000 sequences were measured (“fluorescence intensity (a.u.)”: median about 4,300, highest 2% from about 39,000 on). The list comes from a sample in which the highest values are over-represented; it also holds similar and randomly drawn sequences.

Each sequence was assayed against T1, OsSMF1 (Oryza sativa, UniProt Q6ZLB0 1-436) (assay: protein-binding microarray (RPBM); PBS, 2% BSA, 51.3 ng/ul salmon testes DNA, 50 uM zinc acetate, 200 nM TF, 25 C, 1 h; high values mean tight binding). Conditions: protein: recombinant; tags: N-terminal polyhistidine and DsRed monomer fusion (pET32a); chain copies: 2; label: CyDye5-dUTP incorporated in the synthesized complementary strand; 3' TTTTT single-stranded linker to array surface; dsDNA, one strand shown.
T1 sequence: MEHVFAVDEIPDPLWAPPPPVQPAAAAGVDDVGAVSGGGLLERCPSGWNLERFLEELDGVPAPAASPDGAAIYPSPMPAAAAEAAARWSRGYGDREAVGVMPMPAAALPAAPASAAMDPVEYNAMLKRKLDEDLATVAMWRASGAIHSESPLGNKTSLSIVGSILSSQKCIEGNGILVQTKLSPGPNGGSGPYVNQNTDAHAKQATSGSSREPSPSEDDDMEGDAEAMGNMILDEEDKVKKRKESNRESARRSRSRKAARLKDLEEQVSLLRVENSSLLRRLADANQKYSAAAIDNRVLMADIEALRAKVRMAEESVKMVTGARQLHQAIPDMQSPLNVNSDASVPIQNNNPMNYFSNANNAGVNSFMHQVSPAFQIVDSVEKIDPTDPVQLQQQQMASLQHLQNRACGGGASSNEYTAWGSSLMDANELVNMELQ
In short: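 In PBS with 2% BSA, salmon testes DNA and 50 µM zinc acetate, 200 nM protein was incubated on a custom Agilent array at 25 °C for 1 h and then washed off. The array had been made double-stranded by primer extension with Cy5-dUTP and blocked with 2% BSA. The proteins were transcription factors fused N-terminally to polyhistidine and DsRed, expressed in E. coli BL21-CodonPlus and purified on Ni–NTA. The binding signal is per-feature fluorescence intensity (arbitrary units) from an Axon 4000B scanner.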
“CGCCGCCTCCGCCTCCGCCTCCGCTGCTCGCCGACCGGAGCGGAGTCACCTAGTGCAG” was tested, and the binding signal was 4680 fluorescence intensity (a.u.). In the case of “AATCATTTTATTTGACTAATACACGTCAGGATTGAATGAGCGGAGTCACCTAGTGCAG”, the binding signal is reported as 4880 fluorescence intensity (a.u.). For “GACGTGGTAAGTTAACTTGGTTAAAATGTGCTGACGTGGTCGGAGTCACCTAGTGCAG”, the binding signal was 24700 fluorescence intensity (a.u.). For “TTATTATGAAAATATATTTAATTATTGATTTGATGAAACTCGGAGTCACCTAGTGCAG”, the binding signal was 21300 fluorescence intensity (a.u.). With “TCCTTGTCGCGCTGCCATCGCCACCCAATGCCATCGAGCTCGGAGTCACCTAGTGCAG” the binding signal was 49600 fluorescence intensity (a.u.). For “TGCTGTCGATGTGCTTATCTTTCGATTTATTCCTCTCATCCGGAGTCACCTAGTGCAG”, the binding signal was 3200 fluorescence intensity (a.u.). For “TTCTAATTACTATTTAAGCTTATCCTAATTAACTCACATGCGGAGTCACCTAGTGCAG”, the binding signal was 3230 fluorescence intensity (a.u.). For “TTGGCGTGTGTGCAGCATTTGCGGCGGCGGCTGAGAAAGACGGAGTCACCTAGTGCAG”, the binding signal was 31100 fluorescence intensity (a.u.). With “ATCCTGTCACGGTCAGCCACGTCGCGGAGGGCAGTGCGACCGGAGTCACCTAGTGCAG” the binding signal was 4580 fluorescence intensity (a.u.). In the case of “CTCTCAAAATATTCGGATGTAATTTTAGTCGCACAAACATCGGAGTCACCTAGTGCAG”, the binding signal is reported as 39200 fluorescence intensity (a.u.). For “ACATGGGCCGCAATCAGGTCACGTGGCTAGGCCTTGGGCCCGGAGTCACCTAGTGCAG”, the binding signal was 3230 fluorescence intensity (a.u.). For “ATCCCCGGTCATCTCGCCTCGTCTCGTCCCGTCCCTGCGCCGGAGTCACCTAGTGCAG”, the binding signal was 3460 fluorescence intensity (a.u.). With “TGCCACCGTGGCGGCCGGGCCGATCCCCTAGCTGACGTGGCGGAGTCACCTAGTGCAG” the binding signal was 41900 fluorescence intensity (a.u.). With “CGAGATATAATTGCCATGTCATTGCCACGTCAATGTCACGCGGAGTCACCTAGTGCAG” the binding signal was 49600 fluorescence intensity (a.u.). In the case of “TATGTAGTACCACCCTGGTGTCACACATGTACCACTTGGTCGGAGTCACCTAGTGCAG”, the binding signal is reported as 3910 fluorescence intensity (a.u.). For “TACCTTACCTGTACGGCAGGCATGCATGTTACTCCAGTAGCGGAGTCACCTAGTGCAG”, the binding signal was 39800 fluorescence intensity (a.u.). In the case of “TTCCCCTTCCGCGACTGCGAGCTTCTCCGCCGCCGCCGCCCGGAGTCACCTAGTGCAG”, the binding signal is reported as 3160 fluorescence intensity (a.u.). In the case of “TCGTCGACTACGTGTTGGTGTTTCATGCCGCCAAGTCGACCGGAGTCACCTAGTGCAG”, the binding signal is reported as 5250 fluorescence intensity (a.u.). For “TTAATAATAGCCATGTGCGTCATTAGACGGTAGTACGATCCGGAGTCACCTAGTGCAG”, the binding signal was 5910 fluorescence intensity (a.u.). In the case of “ACATGGACTGTGGTGTGGTACACACACGGTATGTCAGAGCCGGAGTCACCTAGTGCAG”, the binding signal is reported as 3220 fluorescence intensity (a.u.). With “ATAAATTTGGACGCATCCCAAAATTCGGCAAACATATGACCGGAGTCACCTAGTGCAG” the binding signal was 39200 fluorescence intensity (a.u.). “TTTAACTATGAGAATATATAGTACGTGTTGAGACATGAAACGGAGTCACCTAGTGCAG” was tested, and the binding signal was 27800 fluorescence intensity (a.u.). For “ATATTCGTCTCTATCGCTTAAGGCGGTTAGTTGCGTGTCACGGAGTCACCTAGTGCAG”, the binding signal was 3930 fluorescence intensity (a.u.). For “CAAAAGCCTCGCCGCGCACCACCACCCAGCTCTCTCCACTCGGAGTCACCTAGTGCAG”, the binding signal was 3640 fluorescence intensity (a.u.). “GACATCTGGAGGCGTCATGCAAGATGTCACATCCATAGAACGGAGTCACCTAGTGCAG” was tested, and the binding signal was 3940 fluorescence intensity (a.u.). “GCTTGCCGACGCCGACGCCGCCGCCGCCACCGCCGTGGCGCGGAGTCACCTAGTGCAG” was tested, and the binding signal was 4150 fluorescence intensity (a.u.). With “GATCAATCATCCTTGTTCACAAGGCTGCCTGACATGGATGCGGAGTCACCTAGTGCAG” the binding signal was 3730 fluorescence intensity (a.u.). For “TCTACTGCAATTAGTTGATTCAGCTAGTAGCAAACATAATCGGAGTCACCTAGTGCAG”, the binding signal was 54800 fluorescence intensity (a.u.). In the case of “TGTTTGTCGTGACTTAGCTTAGTTGTTGCTGTTGTTGAGCCGGAGTCACCTAGTGCAG”, the binding signal is reported as 3400 fluorescence intensity (a.u.). For “GTAAGGCGTCCATGTGATGTCATTGTTGATGGGCAAGTGCCGGAGTCACCTAGTGCAG”, the binding signal was 6430 fluorescence intensity (a.u.). “CAACCAAGCAAGCGGCAGCAGAGCGCGAGTCATGCGACCCCGGAGTCACCTAGTGCAG” was tested, and the binding signal was 3180 fluorescence intensity (a.u.). For “CCGCACGCGCTCCCTTCACCCACCTCGATCGAGCTCCATGCGGAGTCACCTAGTGCAG”, the binding signal was 3570 fluorescence intensity (a.u.). For “GGGCTCATCTTCACCGTTGTCATTCAGTTATTCACATAAGCGGAGTCACCTAGTGCAG”, the binding signal was 3360 fluorescence intensity (a.u.). For “TATGGACACCATCCTTGTCATTGGGTTAGGACTGGCCTTACGGAGTCACCTAGTGCAG”, the binding signal was 3630 fluorescence intensity (a.u.). With “GAAATGCCAAGTGTGAGAAGATGACGCACCCAAATGCAACCGGAGTCACCTAGTGCAG” the binding signal was 5640 fluorescence intensity (a.u.). In the case of “GCGGCTGAATTAATCTCCATCTGGCGAGCATCCACATCCTCGGAGTCACCTAGTGCAG”, the binding signal is reported as 52300 fluorescence intensity (a.u.). In the case of “CTAAAACAGGCGAGTAGGATATACTACCTTCAATTATATTCGGAGTCACCTAGTGCAG”, the binding signal is reported as 40600 fluorescence intensity (a.u.). For “CGCATCCCGGCCCATCCGCCTCGTCAGCGGCGGCGCACCACGGAGTCACCTAGTGCAG”, the binding signal was 10800 fluorescence intensity (a.u.). With “GACCAAGATGACAAAGATTACTATTATACTGATGATAACCCGGAGTCACCTAGTGCAG” the binding signal was 34100 fluorescence intensity (a.u.). In the case of “AACTGGAACCCTTAGCCACTGTGAGGTGTACATCTGACAACGGAGTCACCTAGTGCAG”, the binding signal is reported as 4990 fluorescence intensity (a.u.). For “GTATTGCTGCTGTGATGGAACAAGCTCAGCAGGGTGACATCGGAGTCACCTAGTGCAG”, the binding signal was 3290 fluorescence intensity (a.u.). For “CAGCAGCAACGAAATCAGAACGAGGCGCAGGAAGAAGAAACGGAGTCACCTAGTGCAG”, the binding signal was 28000 fluorescence intensity (a.u.).
